Assay outcomes deposited in PubChem by The Scripps Research Institute Molecular Screening Center.
Hits are enriched below; roughly 2.9% of the tested compounds scored in any of these assays.
rCAG RNA binder = molecules binding r(CAG) RNA repeats. inhibition, % at 3 µM. r(CAG) RNA repeat, TO-PRO-1 dye displacement fluorescence. 370,000 compounds, 1.3% hits;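 active = inhibition above the plate cutoff, the mean of all test compounds on that plate plus 3 SD, cut at about 35% in these data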;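 note: higher means more dye released from RNA so lower well fluorescence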
PAFAH1B3 FP inh = inhibitors of human PAFAH1B3; recombinant PAFAH1B3, FP-rhodamine probe, fluorescence polarization; inhibition, % at 3.39 µM; 340,000 compounds, 0.28% hits;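 active = inhibition above the screen-wide average of all tested compounds plus 3 SD, cut at about 25% in these data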
Target sequence (Q15102 whole entry, looked up): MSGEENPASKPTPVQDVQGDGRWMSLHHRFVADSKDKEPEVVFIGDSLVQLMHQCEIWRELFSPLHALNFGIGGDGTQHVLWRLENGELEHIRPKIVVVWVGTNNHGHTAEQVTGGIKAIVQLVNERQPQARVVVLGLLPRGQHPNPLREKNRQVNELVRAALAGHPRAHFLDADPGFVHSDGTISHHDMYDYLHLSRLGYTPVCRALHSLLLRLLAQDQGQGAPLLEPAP
PAFAH2 FP inh = PAFAH2 (human) inhibition. Q99487. recombinant PAFAH2, FP-rhodamine activity probe, fluorescence polarization. inhibition, % at 3.39 µM. 340,000 compounds, 0.99% hits;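 active = inhibition above the mean over all tested compounds plus 3 SD, cut at about 30% in these data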;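 note: inhibitors block probe labeling of enzyme so polarization drops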
PAFAH1B2 FP inh = blocks human PAF acetylhydrolase 1b catalytic subunit 2; P68402; recombinant PAFAH1B2, FP-rhodamine activity probe, fluorescence polarization; 340,000 compounds, 1.2% hits; inhibition, % at 3.39 µM;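 active = inhibition above the mean of all tested compounds plus 3 SD, cut at about 24% in these data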
Target sequence (P68402 whole entry, looked up): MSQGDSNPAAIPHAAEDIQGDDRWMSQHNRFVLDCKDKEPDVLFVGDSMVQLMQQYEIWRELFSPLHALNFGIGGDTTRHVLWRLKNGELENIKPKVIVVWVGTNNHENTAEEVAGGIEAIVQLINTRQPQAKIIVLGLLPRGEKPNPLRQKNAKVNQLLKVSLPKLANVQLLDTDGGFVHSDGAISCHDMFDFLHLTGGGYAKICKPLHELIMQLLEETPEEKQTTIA
ZTA DNA inh = ZTA (EBV) inhibition in EBNA-1 counter-screen | P03206 | inhibition, % at 11 µM | 320,000 compounds, 0.15% hits | ZTA-DNA binding, fluorescence polarization; in the data active = inhibition above about 33%
Target sequence (P03206 whole entry, looked up): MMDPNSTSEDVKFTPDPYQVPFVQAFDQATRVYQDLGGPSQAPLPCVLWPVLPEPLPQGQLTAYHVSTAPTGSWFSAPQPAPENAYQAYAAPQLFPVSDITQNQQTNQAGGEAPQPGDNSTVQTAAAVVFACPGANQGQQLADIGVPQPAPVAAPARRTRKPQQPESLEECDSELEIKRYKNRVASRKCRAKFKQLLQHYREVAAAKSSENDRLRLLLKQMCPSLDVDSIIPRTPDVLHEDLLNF
EBNA-1 inhibitor = blocks EBNA-1 binding to DNA; 300,000 compounds, 0.34% hits; AID 1950; EBNA-1 DNA binding, fluorescence polarization; inhibition, % at 14.8 µM; in the data active = inhibition above about 28%
rCAG bind conf = r(CAG) RNA repeat binding, confirmation; inhibition, % at 3 µM; TO-PRO-1 dye displacement fluorescence; AID 652065; 4,300 compounds, 70% hits; shares compounds with rCAG RNA binder;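 active = inhibition above a per-plate cutoff, the mean inhibition of sample wells plus 3 SD, cut at about 35% in these data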;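 note: loss of TO-PRO-1 fluorescence as compound displaces dye from 1x1 AA loop RNA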
DNA CAG counter = counter-screen for rCAG RNA binders: DNA CAG dye complex inhibitors; d(CAG) DNA oligo TO-PRO-1 dye displacement, fluorescence; inhibition, % at 3 µM; 4,300 compounds, 94% hits; shares compounds with rCAG RNA binder;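 active = inhibition above its plate's cutoff, the mean test-well inhibition plus 3 SD, cut at about 4.8% in these data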;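 note: hits displace the dye from DNA and so lower well fluorescence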
DNA CAG DR = DNA CAG dye complex inhibition, dose response counter-screen; shares compounds with rCAG RNA binder; DNA CAG/GTC duplex TO-PRO-1 dye displacement fluorescence; IC50, µM; 250 compounds, 20% hits; in the data active = IC50 below about 10 µM
Each line names hits and unclear results; the compound was inactive in the other large screens (follow-up assays come after a bar, where shown).

O=S1(=O)c2ccc(Br)cc2OC[C@H](Cc2ccccc2)N1Cc1cn(Cc2ccc(Br)cc2)nn1	none (no result: PAFAH1B3 FP inh, PAFAH2 FP inh, PAFAH1B2 FP inh, ZTA DNA inh, EBNA-1 inhibitor)
CCn1nc(NS(=O)(=O)c2cccc3nonc23)c2cc3ccc(C)cc3nc21	none (no result: rCAG RNA binder)
Cc1cc(NC(=O)C2CCCN(S(=O)(=O)c3c(C)noc3C)C2)no1 (stereo not drawn)	none
Cc1ccc(S(=O)(=O)NCCCNS(=O)(=O)c2ccc(C)cc2)cc1	none (no result: EBNA-1 inhibitor)
CC1CN(C(=O)c2cccc(S(=O)(=O)Nc3ccccc3Cl)c2)CC(C)O1 (stereo not drawn)	none
Cc1ccc(CCNC(=O)C2CCN(S(=O)(=O)c3ccc4nc5c(c(C(=O)O)c4c3)CCCC5)CC2)cc1	rCAG RNA binder 50 | rCAG bind conf inactive | DNA CAG counter 9.0
Cc1ccc(/C=N/NC(=O)c2cccc(S(=O)(=O)Nc3ccccc3Cl)c2)s1	none
S=c1[nH]nc(-c2cc(-c3ccccc3)n[nH]2)n1/N=C/c1cccc(Cl)c1	rCAG RNA binder 35 | rCAG bind conf 70 | DNA CAG counter 32 | DNA CAG DR inactive
CC(C)CCCCCCCCc1cccc(O)c1C(=O)O	rCAG RNA binder 89 (no result: PAFAH1B3 FP inh, PAFAH2 FP inh, PAFAH1B2 FP inh, ZTA DNA inh, EBNA-1 inhibitor) | rCAG bind conf 86 | DNA CAG counter 52
COc1cccc(CN2CCN(CC#Cc3ccccc3)CC2CCO)c1 (stereo not drawn)	none (no result: ZTA DNA inh, EBNA-1 inhibitor)
O=C(Nc1ccc(S(=O)(=O)Nc2nccs2)cc1)c1ccc(F)c(S(=O)(=O)N2CCOCC2)c1	rCAG RNA binder 45 | rCAG bind conf 37 | DNA CAG counter 16
COC(=O)CSc1ccc(S(=O)(=O)N2CCOCC2)cc1[N+](=O)[O-]	none
N=C1SC(c2ccccc2)C(=O)N1c1ncc(Cc2ccccc2)s1 (stereo not drawn)	rCAG RNA binder 44.6, PAFAH1B2 FP inh 34.3 | rCAG bind conf 56.6 | DNA CAG counter 19.0
COc1ccccc1CN(C)C[C@H]1OCc2cnnn2CCCC(=O)N([C@@H](C)CO)C[C@@H]1C	none (no result: PAFAH1B3 FP inh, PAFAH2 FP inh, PAFAH1B2 FP inh, ZTA DNA inh, EBNA-1 inhibitor)
Cc1ccccc1NS(=O)(=O)c1cc(C(=O)NCc2ccco2)ccc1C	none
Cc1cc(C)cc(N(CC(=O)Nc2ccc(Br)cc2)S(=O)(=O)c2c(C)[nH]c(=O)[nH]c2=O)c1	rCAG RNA binder 51.1 | rCAG bind conf 42.4 | DNA CAG counter 9.2
O=C(Nc1ccccc1F)Nc1ccccc1Br	none
O=C(COC(=O)c1cccc(NS(=O)(=O)c2ccc(F)c(F)c2)c1)NC(=O)NC1CCCC1	rCAG RNA binder 35.6 | rCAG bind conf inactive | DNA CAG counter 5.0
Cc1cc(C)cc(CC(=O)N2CCC2(C)C(=O)NS(=O)(=O)c2ccc(C(C)(C)C)cc2)c1 (stereo not drawn)	rCAG RNA binder 58 (no result: PAFAH1B3 FP inh, PAFAH2 FP inh, PAFAH1B2 FP inh, ZTA DNA inh, EBNA-1 inhibitor) | rCAG bind conf 50 | DNA CAG counter 15
CC(C)C[C@@H]1COc2cccc(N3CCSCC3)c2S(=O)(=O)N1C	none (no result: PAFAH1B3 FP inh, PAFAH2 FP inh, PAFAH1B2 FP inh, ZTA DNA inh, EBNA-1 inhibitor)
Cc1cccc(S(=O)(=O)NC(=O)C2(C)CCN2C(=O)c2ccccc2CCc2ccccc2)c1 (stereo not drawn)	rCAG RNA binder 39 (no result: PAFAH1B3 FP inh, PAFAH2 FP inh, PAFAH1B2 FP inh, ZTA DNA inh, EBNA-1 inhibitor) | rCAG bind conf 45 | DNA CAG counter 11
O=C(CSc1ncnc2scc(-c3ccc(Cl)cc3)c12)Nc1ccccc1-c1ccccc1	none (no result: PAFAH1B3 FP inh, PAFAH2 FP inh, PAFAH1B2 FP inh, ZTA DNA inh, EBNA-1 inhibitor)
CCOC(=O)C1=NOC(C(=O)Nc2cc(C)cc(C)c2)(C(=O)C2CC2)C1 (stereo not drawn)	none (no result: PAFAH1B3 FP inh, PAFAH2 FP inh, PAFAH1B2 FP inh, ZTA DNA inh, EBNA-1 inhibitor)
Fc1ccc(N2CCN(C3=Nc4ccccc4Sc4ccccc43)CC2)cc1	none (no result: PAFAH1B3 FP inh, PAFAH2 FP inh, PAFAH1B2 FP inh, ZTA DNA inh, EBNA-1 inhibitor)
Cc1ccc(OCC(=O)Nc2cc(NC(=O)COc3ccc(C)cc3)cc(C(=O)O)c2)cc1	rCAG RNA binder 70 | rCAG bind conf 64 | DNA CAG counter 25
CCOC(=O)c1c(NC(=O)/C=C/C(=O)O)sc(C)c1-c1ccc(C(C)(C)C)cc1	rCAG RNA binder 80.2 | rCAG bind conf 73.2 | DNA CAG counter 34.5 | DNA CAG DR 7.62
Cc1ccsc1/C=C1\SC(=S)N(CC2CCCO2)C1=O (stereo not drawn)	rCAG RNA binder 36 | rCAG bind conf inactive | DNA CAG counter inactive
S=c1[nH]nc(-c2cc(-c3ccccc3)n[nH]2)n1N=Cc1cccc(Oc2ccccc2)c1	rCAG RNA binder 66 (no result: PAFAH1B3 FP inh, PAFAH2 FP inh, PAFAH1B2 FP inh, ZTA DNA inh, EBNA-1 inhibitor) | rCAG bind conf 61 | DNA CAG counter 31
CC(C)NCC(O)COCCOc1ccc(Cl)cc1 (stereo not drawn)	none
O=C(OCc1cn(Cc2ccc(Cl)cc2)nn1)N1CCCC1	none (no result: PAFAH1B3 FP inh, PAFAH2 FP inh, PAFAH1B2 FP inh, ZTA DNA inh, EBNA-1 inhibitor)
CC(C)(C)c1ccc(CC(=O)N2CCC2(C)C(=O)NS(=O)(=O)c2cccc(Cl)c2)cc1 (stereo not drawn)	rCAG RNA binder 55 (no result: PAFAH1B3 FP inh, PAFAH2 FP inh, PAFAH1B2 FP inh, ZTA DNA inh, EBNA-1 inhibitor) | rCAG bind conf 49 | DNA CAG counter 16
O=C(O)CN1C(=O)/C(=C\c2cc(Br)ccc2OCc2ccccc2Cl)SC1=S	rCAG RNA binder 77.8 | rCAG bind conf 93.2 | DNA CAG counter 74.8
O=C1/C(=C\c2ccc(O)c(O)c2)C(c2ccccc2)=NN1c1ccccc1	rCAG RNA binder 74 (no result: ZTA DNA inh, EBNA-1 inhibitor) | rCAG bind conf 81 | DNA CAG counter 44
